Screens deposited in PubChem BioAssay by The Scripps Research Institute Molecular Screening Center.
This is a sample that favours compounds with a hit; in the whole collection about 3.5% have one here.
GPR151 ag: activators of human GPR151, primary screen, cell-based, PathHunter beta-arrestin, luminescence; G-protein coupled receptor 151 (Homo sapiens), Q8TDV0; PathHunter beta-arrestin GPR151 cells; activation, % at 11.2 µM; actives 1% (n = 650,000); AID 1508602, 2020; in the data active = activation above about 4.9%
TEAD-YAP inh: TEAD-YAP interaction inhibition, primary screen, TEAD-YAP interaction inhibitor project, luminescence, HEK-TIYL cells; TEAD-Gal4/YAP UAS-luciferase luminescence; inhibition, % at 9.12 µM; actives 1.4% (n = 640,000); in the data active = inhibition above about 32%
FBW7 act: FBW7 E3 ligase activators, primary screen, biochemical, AlphaScreen, human; F-box/WD repeat-containing protein 7 (Homo sapiens), Q969H0; AID 1259310, 2017; actives 0.13% (n = 650,000); normalized activity (activation), % at 26.1 µM; AlphaScreen FBW7–phospho-cyclin E peptide binding, activator screen; in the data active = normalized activity above about 1.9%;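 note: purified mutant Fbw7 with reduced substrate affinity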
Target sequence (Q969H0 whole entry, looked up): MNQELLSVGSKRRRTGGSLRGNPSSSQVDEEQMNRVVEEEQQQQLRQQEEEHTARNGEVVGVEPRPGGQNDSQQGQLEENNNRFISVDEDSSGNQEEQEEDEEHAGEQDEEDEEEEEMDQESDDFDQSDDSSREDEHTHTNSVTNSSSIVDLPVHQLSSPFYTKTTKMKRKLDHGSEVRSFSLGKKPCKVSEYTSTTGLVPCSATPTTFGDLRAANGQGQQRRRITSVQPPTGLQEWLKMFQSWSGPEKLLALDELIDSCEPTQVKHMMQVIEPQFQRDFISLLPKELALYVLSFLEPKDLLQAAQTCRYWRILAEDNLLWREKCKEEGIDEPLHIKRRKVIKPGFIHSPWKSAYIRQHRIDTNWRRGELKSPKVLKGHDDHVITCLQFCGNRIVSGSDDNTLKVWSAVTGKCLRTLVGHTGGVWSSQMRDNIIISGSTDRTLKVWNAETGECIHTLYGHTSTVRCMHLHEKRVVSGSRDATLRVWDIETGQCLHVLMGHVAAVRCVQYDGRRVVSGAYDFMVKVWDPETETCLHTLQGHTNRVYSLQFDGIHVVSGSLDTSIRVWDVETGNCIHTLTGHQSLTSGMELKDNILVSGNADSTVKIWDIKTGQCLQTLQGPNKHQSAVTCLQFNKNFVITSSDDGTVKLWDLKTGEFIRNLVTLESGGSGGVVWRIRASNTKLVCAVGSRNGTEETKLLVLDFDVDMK
MITF inh: MITF inhibitors, primary screen, biochemical, AlphaScreen, human | actives 0.91% (n = 650,000) | AID 1259374, 2018 | AlphaScreen MITF homodimerization, bead proximity signal | Microphthalmia-associated transcription factor (Homo sapiens), O75030 | inhibition, % at 2.6 µM; in the data active = inhibition above about 50%
GPR151 confirm: GPR151 activators, triplicate retest, confirmation, cell-based, PathHunter beta-arrestin, luminescence; shares compounds with GPR151 ag; GPR151 PathHunter beta-arrestin cells, 90 min; % of EA-reagent control over plate median; activation, % at 11.2 µM; 6,700 tested, under 10 active;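 active = mean percent activation across replicates above the confirmation screen cutoff of 4.91%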
GPR119 ag: GPR119 activators in beta-arrestin cells, counter-screen for GPR151 activator project, cell-based, PathHunter beta-arrestin, luminescence, triplicate; 90 min; 0 = compound-well median, 100 = enzyme-acceptor control; actives 0.3% (n = 6,700); shares compounds with GPR151 ag; activation, % at 11.2 µM; AID 1508611, 2020;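 active = mean percent activation in the counterscreen above 29.09%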;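 note: counterscreen on off-target GPR119 to flag nonselective hits from the GPR151 activator screen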
A number is an active result; ! = a repeat was not active.

Screening CCCN(CCC)C(=O)CSc1nc2nc(C)c(Cc3ccccc3C)c(C)n2n1 returned GPR151 ag 5.0, TEAD-YAP inh inactive, FBW7 act inactive, MITF inh inactive, GPR151 confirm inactive and GPR119 ag inactive.
Screening CCOC(=O)c1cnn(-c2nc(-c3cccnc3)cs2)c1C(F)(F)F returned GPR151 ag inactive, TEAD-YAP inh inactive, FBW7 act inactive and MITF inh inactive.
Screening Cc1c(Cl)cccc1Nc1ccccc1C(=O)O returned GPR151 ag 7.5!, TEAD-YAP inh inactive, FBW7 act inactive, MITF inh inactive, GPR151 confirm inactive and GPR119 ag inactive.
Screening COc1ccc(-c2nc3ccccc3c(=O)n2NCc2ccc(Br)cc2)cc1OC returned GPR151 ag inactive, TEAD-YAP inh inactive, FBW7 act inactive and MITF inh inactive.
`O=C(Cn1ncc2c(=O)oc3ccccc3c21)N1CCN(c2ccccc2)CC1` gave GPR151 ag inactive, TEAD-YAP inh inactive, FBW7 act inactive and MITF inh inactive.
Screening Cc1ccc(C(=O)N/C(=C\c2ccc(F)cc2)C(=O)Nc2c(C)n(C)n(-c3ccccc3)c2=O)cc1 returned GPR151 ag inactive, TEAD-YAP inh inactive, FBW7 act inactive and MITF inh inactive.
`CC(C(=O)c1ccc(Cl)cc1Cl)n1c[n+](N)cn1` (configuration not stated) gave GPR151 ag 5.2, TEAD-YAP inh inactive, FBW7 act inactive, MITF inh inactive, GPR151 confirm inactive and GPR119 ag inactive.
Screening CC(C)CCN1C(=O)CC(NNC(=O)c2ccc(F)cc2)C1=O (configuration not stated) returned GPR151 ag 5.7, TEAD-YAP inh inactive, FBW7 act inactive, MITF inh inactive, GPR151 confirm inactive and GPR119 ag inactive.
`Cc1nn(C)c(C)c1-c1ncc(C(=O)NCc2cccnc2)s1` gave GPR151 ag inactive, TEAD-YAP inh inactive, FBW7 act inactive and MITF inh inactive.
For CCN(CC)c1ccc(C2CC(=O)C3=C(C2)Nc2ccccc2N(C(C)=O)C3c2ccco2)cc1 (configuration not stated) the results were GPR151 ag inactive, TEAD-YAP inh inactive, FBW7 act inactive and MITF inh inactive.
For Clc1ccc(-c2nnc3n2N=C(c2ccccc2)CS3)cc1 the results were GPR151 ag inactive, TEAD-YAP inh inactive, FBW7 act inactive and MITF inh inactive.
For CCC1=NN2C(=N)/C(=C/c3cc(Br)c(OCCOc4ccc(Br)cc4)c(OC)c3)C(=O)N=C2S1 the results were GPR151 ag inactive, TEAD-YAP inh inactive, FBW7 act inactive and MITF inh inactive.
For CCCCOc1ccc(NC(=O)C(=O)NC)cc1 the results were GPR151 ag inactive, TEAD-YAP inh inactive, FBW7 act inactive and MITF inh inactive.
Screening Cc1ccc(C)c(Nc2nc(-c3ccc(Cl)cc3)c(-c3ccccc3)s2)c1 returned GPR151 ag inactive, TEAD-YAP inh inactive, FBW7 act inactive and MITF inh inactive.
For O=S(=O)(c1cccc(-c2nnc(SCCOc3ccccc3)o2)c1)N1CCOCC1 the results were GPR151 ag 6.5, TEAD-YAP inh inactive, FBW7 act inactive, MITF inh inactive, GPR151 confirm inactive and GPR119 ag inactive.
CCOC(=O)N1CCN(C(=O)CSc2ccc(-c3cccnc3)nn2)CC1 was read as GPR151 ag 4.9, TEAD-YAP inh inactive, FBW7 act inactive, MITF inh inactive, GPR151 confirm inactive and GPR119 ag inactive.
For O=C(NCc1ccc2c(c1)OCO2)c1cc([N+](=O)[O-])ccc1Cl the results were GPR151 ag inactive, TEAD-YAP inh inactive, FBW7 act inactive and MITF inh inactive.
For Cn1c(=O)c2c(nc(N3CCCCCC3)n2CCc2ccccc2)n(C)c1=O the results were GPR151 ag 5.0, TEAD-YAP inh inactive, FBW7 act inactive, MITF inh inactive, GPR151 confirm inactive and GPR119 ag inactive.
Screening O=C1CC(c2nc3ccccc3n2C/C=C/c2ccccc2)CN1Cc1ccccc1 (configuration not stated) returned GPR151 ag inactive, TEAD-YAP inh inactive, FBW7 act inactive and MITF inh inactive.
